Experimental data published in the supplement of paper PMC9262897, “Low-cost anti-mycobacterial drug discovery using engineered E. coli” (Nature Communications, 2022).
Structures can show the parent of a compound that is named as a salt. ± gives the standard deviation of the averaged measurements.

Assays:
Assay in all cases: growth (OD600 after 10 h); higher = more growth (less inhibition)
[1] = tested on: E. coli TESEC Alr+ wild-type control; conditions: compound 0.1 mM; raw OD600 reference: median of DMSO wells 0.241, cell-free background 0.041
Procedure: (§1)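 TESEC Mtb Alr E. coli, or the Alr+ wild-type control, in 384-well plates with Prestwick library compounds at 0.1 mM and 1% DMSO, across arabinose induction levels of 1E3 to 1E7 nM. Growth is read as OD600 after 10 h at 37 °C in triplicate biological replicates.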

[2] = tested on: E. coli TESEC Mtb Alr; conditions: compound 0.1 mM
Procedure: as §1

[3] = tested on: E. coli TESEC Mtb Asd; conditions: compound 0.1 mM
Procedure: (§2)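 TESEC E. coli strains in which the native enzyme is deleted and replaced by arabinose-inducible Mtb Asd, DapB, CysH or TrpD, each grown in its selective medium. Strains were screened against the Prestwick library at 0.1 mM and 1% DMSO in 384-well format at low and high arabinose induction. Growth is read as OD600 after 10 h in triplicate.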

[4] = tested on: E. coli TESEC Mtb DapB; conditions: compound 0.1 mM
Procedure: as §2

[5] = tested on: E. coli TESEC Mtb Alr; conditions: compound 0.1 mM; remark: listed apart in the source
Procedure: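 TESEC Mtb Alr E. coli (ΔaraC ΔtolC ΔentC Δalr ΔdadX, arabinose-inducible Mtb Alr) or the Alr+ wild-type control strain, grown in defined M9-fructose medium without D-alanine in 96-well plates with Prestwick library compounds at 0.1 mM and 1% DMSO. Low Alr induction is 0.1 µM arabinose and high induction is 10 mM arabinose.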

[6] = arabinose 1000 nM, raw OD600 reference: median of DMSO wells 0.294, cell-free background 0.041
[7] = arabinose 10000 nM, raw OD600 reference: median of DMSO wells 0.264, cell-free background 0.041
[8] = arabinose 100000 nM, raw OD600 reference: median of DMSO wells 0.201, cell-free background 0.041
[9] = arabinose 1000000 nM, raw OD600 reference: median of DMSO wells 0.193, cell-free background 0.041
[10] = arabinose 10000000 nM, raw OD600 reference: median of DMSO wells 0.146, cell-free background 0.041
[11] = arabinose induction (level): High, raw OD600 reference: median of DMSO wells 0.331, cell-free background 0.041
[12] = arabinose induction (level): Low, raw OD600 reference: median of DMSO wells 0.417, cell-free background 0.041
[13] = arabinose induction (level): High, raw OD600 reference: median of DMSO wells […], cell-free background 0.041
[14] = arabinose induction (level): Low, raw OD600 reference: median of DMSO wells 0.227, cell-free background 0.041
[15] = arabinose 100 nM, raw OD600 reference: median of DMSO wells 0.413, cell-free background 0.052
[16] = arabinose 10000000 nM, raw OD600 reference: median of DMSO wells […], cell-free background 0.052

Row | SMILES | growth [1] | growth [2, 6] | growth [2, 7] | growth [2, 8] | growth [2, 9] | growth [2, 10] | growth [3, 11] | growth [3, 12] | growth [4, 13] | growth [4, 14] | growth [5, 15] | growth [5, 16]
1 | O=C1[C@H](CC[C@H](O)c2ccc(F)cc2)[C@@H](c2ccc(O)cc2)N1c1ccc(F)cc1 [Ezetimibe] | 0.0438 ± 0.00074 | 0.0482 ± 0.0028 | 0.046 ± 0.00091 | 0.0462 ± 0.0037 | 0.0477 ± 0.004 | 0.0501 ± 0.0032 | 0.101 ± 0.082 | 0.0479 ± 0.0012 | 0.0503 ± 0.003 | 0.04873 ± 0.00038 | 0.0636 ± 0.0051 | 0.061 ± 0.01
2 | CCOc1ccccc1OC(c1ccccc1)C1CNCCO1 (stereo unspecified) [Reboxetine mesylate] | 0.203 ± 0.0099 | 0.265 ± 0.023 | 0.253 ± 0.012 | 0.2 ± 0.02 | 0.15 ± 0.0074 | 0.1507 ± 0.0007 | 0.249 ± 0.038 | 0.296 ± 0.061 | 0.15 ± 0.0036 | 0.183 ± 0.021 | 0.402 ± 0.015 | 0.336 ± 0.022
3 | CN1CCC(=C2c3ccccc3CCc3cccnc32)CC1 [Azatadine maleate] | 0.1961 ± 0.0017 | 0.271 ± 0.0097 | 0.256 ± 0.0041 | 0.178 ± 0.0055 | 0.18 ± 0.0037 | 0.132 ± 0.0041 | 0.209 ± 0.017 | 0.313 ± 0.045 | 0.18 ± 0.014 | 0.186 ± 0.018 | 0.4 ± 0.013 | 0.338 ± 0.018
4 | CCOC(=O)[C@H](CCc1ccccc1)N[C@@H](C)C(=O)N1Cc2ccccc2C[C@H]1C(=O)O [Quinapril HCl] | 0.218 ± 0.012 | 0.29 ± 0.0069 | 0.2807 ± 0.0024 | 0.155 ± 0.012 | 0.21 ± 0.0061 | 0.144 ± 0.0052 | 0.246 ± 0.03 | 0.403 ± 0.052 | 0.155 ± 0.012 | 0.165 ± 0.0056 | 0.384 ± 0.015 | 0.309 ± 0.011
5 | COc1cc(NC(C)CCCN)c2ncccc2c1 (stereo unspecified) [Primaquine diphosphate] | 0.0466 ± 0.00081 | 0.0463 ± 0.00081 | 0.04143 ± 0.00031 | 0.0508 ± 0.0023 | 0.043 ± 0.00026 | 0.0577 ± 0.0019 | 0.0857 ± 0.0065 | 0.0611 ± 0.0046 | 0.122 ± 0.092 | 0.0664 ± 0.0032 | 0.38 ± 0.018 | 0.08 ± 0.024
6 | CN(C)CCC=C1c2ccccc2COc2ccccc21 [Doxepin hydrochloride] | 0.199 ± 0.018 | 0.245 ± 0.0099 | 0.262 ± 0.011 | 0.178 ± 0.0063 | 0.134 ± 0.0022 | 0.144 ± 0.0036 | 0.186 ± 0.034 | 0.326 ± 0.032 | 0.169 ± 0.013 | 0.182 ± 0.013 | 0.41 ± 0.0055 | 0.342 ± 0.046
7 | Nc1nc(NC2CC2)c2ncn([C@H]3C=C[C@@H](CO)C3)c2n1 [Abacavir Sulfate] | 0.238 ± 0.018 | 0.295 ± 0.024 | 0.253 ± 0.0039 | 0.182 ± 0.012 | 0.18 ± 0.0053 | 0.133 ± 0.0075 | 0.317 ± 0.022 | 0.423 ± 0.015 | 0.183 ± 0.018 | 0.212 ± 0.038 | 0.408 ± 0.016 | 0.339 ± 0.0091
8 | CN(CCOc1ccc(CC2SC(=O)NC2=O)cc1)c1ccccn1 (stereo unspecified) [Rosiglitazone Hydrochloride] | 0.142 ± 0.0027 | 0.177 ± 0.0057 | 0.168 ± 0.011 | 0.177 ± 0.0028 | 0.0847 ± 0.0029 | 0.112 ± 0.0041 | 0.184 ± 0.026 | 0.19 ± 0.023 | 0.177 ± 0.015 | 0.215 ± 0.028 | 0.266 ± 0.021 | 0.1 ± 0.016
9 | C#C[C@]1(O)CC[C@H]2[C@@H]3CCc4cc(OC)ccc4[C@H]3CC[C@@]21C [Ethynylestradiol 3-methyl ether] | 0.193 ± 0.01 | 0.279 ± 0.0063 | 0.262 ± 0.013 | 0.184 ± 0.015 | 0.163 ± 0.0052 | 0.149 ± 0.0072 | 0.383 ± 0.025 | 0.413 ± 0.06 | 0.204 ± 0.031 | 0.226 ± 0.025 | 0.405 ± 0.011 | 0.348 ± 0.024
10 | CSc1nc2cc(Cl)c(Oc3cccc(Cl)c3Cl)cc2[nH]1 [Triclabendazole] | 0.0427 ± 0.0024 | 0.0531 ± 0.0014 | 0.0802 ± 0.002 | 0.0447 ± 0.0021 | 0.0733 ± 0.012 | 0.04873 ± 5.8e-05 | 0.0558 ± 0.0083 | 0.0583 ± 0.0045 | 0.0562 ± 0.0033 | 0.0542 ± 0.0043 | 0.0864 ± 0.011 | 0.137 ± 0.014
11 | C[C@H](O)C(=O)Nc1c(I)c(C(=O)NC(CO)CO)c(I)c(C(=O)NC(CO)CO)c1I [Iopamidol] | 0.261 ± 0.011 | 0.323 ± 0.014 | 0.287 ± 0.012 | 0.217 ± 0.0049 | 0.195 ± 0.0084 | 0.166 ± 0.0031 | 0.443 ± 0.035 | 0.396 ± 0.035 | 0.221 ± 0.0036 | 0.249 ± 0.028 | 0.397 ± 0.022 | 0.338 ± 0.011
12 | O=C(NCC1CCCCN1)c1cc(OCC(F)(F)F)ccc1OCC(F)(F)F (stereo unspecified) [Flecainide acetate] | 0.2202 ± 0.00045 | 0.2999 ± 0.00055 | 0.276 ± 0.0049 | 0.188 ± 0.0093 | 0.168 ± 0.0038 | 0.143 ± 0.0024 | 0.263 ± 0.026 | 0.42 ± 0.091 | 0.178 ± 0.016 | 0.213 ± 0.019 | 0.412 ± 0.011 | 0.356 ± 0.018
13 | Cc1c(C)c2c(c(C)c1O)CCC(C)(C(=O)O)O2 (stereo unspecified) [Trolox] | 0.247 ± 0.0084 | 0.295 ± 0.0077 | 0.255 ± 0.0029 | 0.209 ± 0.031 | 0.1784 ± 0.0016 | 0.143 ± 0.0045 | 0.272 ± 0.097 | 0.32 ± 0.15 | 0.242 ± 0.0084 | 0.222 ± 0.021 | 0.405 ± 0.0096 | 0.316 ± 0.024
